This is a sample that favours compounds with a hit; in the whole collection about 22% have one here.
LmPK inhibitor – blocks Leishmania mexicana pyruvate kinase activity; purified LmPK, Kinase-Glo ATP luminescence, 1 h; Q27686; Potency, µM (top dose mostly 57.5 µM), for inactives: at the highest dose activity change, negative = inhibition, usual class: inhibitors; 290,000 compounds, 0.37% hits; note: potency is the fitted concentration of half-maximal effect; % is set by controls: 0 for no effect and ±100 for the full control effect
Target sequence (Q27686 whole entry, looked up): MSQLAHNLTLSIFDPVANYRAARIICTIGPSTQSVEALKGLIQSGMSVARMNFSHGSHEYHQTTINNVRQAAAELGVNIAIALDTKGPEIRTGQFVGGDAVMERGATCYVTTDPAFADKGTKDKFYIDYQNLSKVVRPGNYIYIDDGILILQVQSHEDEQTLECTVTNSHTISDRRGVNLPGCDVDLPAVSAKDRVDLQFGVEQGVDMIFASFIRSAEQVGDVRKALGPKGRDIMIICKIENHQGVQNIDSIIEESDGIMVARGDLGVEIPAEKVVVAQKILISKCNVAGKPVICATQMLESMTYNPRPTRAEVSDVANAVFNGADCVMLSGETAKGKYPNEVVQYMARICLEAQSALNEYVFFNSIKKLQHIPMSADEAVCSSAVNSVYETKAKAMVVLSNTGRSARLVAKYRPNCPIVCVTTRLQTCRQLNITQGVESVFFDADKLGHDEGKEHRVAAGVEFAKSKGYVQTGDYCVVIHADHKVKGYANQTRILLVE
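Kinase-Glo luminescence read after 1 h RT reaction of 0.1 nM LmPK with 0.5 mM PEP and 0.1 mM ADP. Activity scaled between uninhibited and enzyme-free controls.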
CHX counter – counter-screen hit for Shiga toxin inhibitors, cycloheximide; cell reporter, cycloheximide protein synthesis inhibition counterscreen; max response, %; 300,000 compounds, 12% hits; in the data active = max response mostly above about 13%, no sharp cut-off; inactive = mostly below about 14%; note: read at 38.3 µM for the half of the compounds with a filed dose; 0% is about no effect
Pf growth 48h – P. falciparum growth inhibition at 48 hours (one generation) | P. falciparum luciferase growth in erythrocytes, 48 h | 310,000 compounds, 5.9% hits | Potency, µM (doses to about 28.7 µM), for inactives: at the highest dose activity change, negative = inhibition, most hits filed as inhibitors; note: potency is the fitted concentration of half-maximal effect; % is set by controls: 0 for no effect and ±100 for the full control effect
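Erythrocytes infected with P. falciparum carrying an integrated firefly luciferase reporter (2% hematocrit, 0.1% parasitemia final) were exposed to compounds in RPMI 1640 with 0.5% Albumax at 37 C, 5% CO2. Growth inhibition was scored as reduced luminescence.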
Shiga toxin inh – Shiga toxin inhibition; Vero cells, Shiga toxin protein synthesis inhibition reporter; inhibition, % at 38.7 µM; 290,000 compounds, 9.2% hits; AID 2315; in the data active = inhibition mostly above about 28%, no sharp cut-off; inactive = mostly below about 43%; note: 0% is about no effect
Pf growth 96h – P. falciparum growth inhibition at 96 hours; P. falciparum luciferase reporter growth, 96 h; Potency, µM (doses to about 28.7 µM), without a hit: top-dose activity change, negative = inhibition, hits mostly inhibitors; 320,000 compounds, 6.9% hits; AID 504834; note: potency is the fitted concentration of half-maximal effect; % is set by controls: 0 for no effect and ±100 for the full control effect
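Compounds incubated with erythrocytes infected by luciferase-expressing P. falciparum (2% hematocrit, 0.05% parasitemia final) for 96 hours, 37 C in 5% CO2. Growth inhibition scored as decreased luciferase luminescence.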
The depositor's hits bear a star; ? = inconclusive; . = not tested or not shown; ! = a repeat was not active. Unless noted, calls come from the whole dose curve; as a rule, active = well fitted inhibition curve with a large enough effect; inconclusive = small, poorly fitted or top-dose-only effect, or another doubt; inactive = no such curve, though single readings can be large or run the other way.

SMILES | LmPK inhibitor | CHX counter | Pf growth 48h | Shiga toxin inh | Pf growth 96h
CCOC(=O)c1c(C)[nH]c(C(=O)CN2C(=O)NC3(CCCC3)C2=O)c1C | 0% | 29* | 27% | 52* | 55%
O=C(Nc1cc(Cl)ccc1-n1cncn1)c1cc(F)c(F)c(F)c1F | . | . | -15% | . | -7%
COc1cc(CNC2CCCCC2OC)cc(OC)c1OC (stereo not drawn) | 3% | 3 | -13% | -3 | -29%
CCn1c(SCC(=O)Nc2sccc2C(N)=O)nnc1C1CC1 | . | . | 9% | . | 3%
CC1CC(C)CN(c2cc(N(C)CCO)c([N+](=O)[O-])c3nonc23)C1 (stereo not drawn) | 1% | -6 | -5% | -19 | 30%
COc1cccc(/C=N/Nc2ncnc(N)c2[N+](=O)[O-])c1OC | -23% | 35* | 175% | 73* | .
O=C(CN1C(=O)COc2ccccc21)NCCCN1CCOCC1 | -2% | 10 | 10% | -11 | 2%
COC(=O)C1=C(C)N(CCc2ccc(OC)c(OC)c2)C(=O)/C1=C\c1ccc(O)cc1 | 1% | -3 | 12µM* | -7 | -3%
CC(=O)Nc1cccc(-c2csc(Nc3ccccn3)n2)c1 | -9% | 45* | -13% | 90* | 137%
CCOc1ccc(C(=O)NC(=S)Nc2ccc(NC(=O)c3ccco3)c(C)c2)cc1[N+](=O)[O-] | 8% | -8 | 11% | -13 | -6%
CC(=O)c1ccccc1OC(=O)c1ccc([N+](=O)[O-])o1 | -1% | 1 | 45% | 27 | 52%
O=C(CN1C(=O)CCC1=O)Nc1nc(-c2ccccn2)cs1 | -1% | -5 | . | -10 | ?
CCOC(=O)N1CCN(c2nc(N(c3ccccc3)c3ccccc3)nc(-n3ccnc3)n2)CC1 | 8% | -2 | ? | 10 | ?
C=CCOC(=O)C1=C(C)NC(SC)=C(C#N)C1c1ccc(OCC)cc1 (stereo not drawn) | 5% | -8 | 8.3µM* | -6 | 12µM*
O=C(Cn1nc2ccccc2n1)N/N=C/c1cc(Cl)cc([N+](=O)[O-])c1O | -7% | 1 | ? | -11 | 39%
CCOC(=O)c1cc(C(=O)NCc2ccc(Cl)cc2Cl)nn1C | 3% | -2 | 0% | 17 | 2%
O=C(Nc1nc(-c2ccncc2)cs1)c1ccc(S(=O)(=O)N2CCOCC2)cc1 | 3% | -6 | ? | 25 | ?
CN(CC(=O)Nc1ccccc1C(F)(F)F)C(=O)CN1C(=O)C2CCCCC2C1=O (stereo not drawn) | . | . | 0% | . | 34%
Cc1ccc(CNC(=O)CCc2ccc(S(=O)(=O)NC3CCCCC3)cc2)cc1 | 1% | -5 | -21% | 20 | .
C=C(C)COc1ccc(-c2n[nH]c(C)c2-c2ccc(OC)c(OC)c2)c(O)c1 | -6% | -3 | ? | -3 | ?
O=P(O)(O)c1ccccc1OCCOCCOCCOCCOc1ccccc1P(=O)(O)O | 5% | 42* | 123% | 47 | -26%
Cc1sc2ncnc(NCC3(N4CCOCC4)CCCCC3)c2c1C | 3% | -5 | . | 6 | 1.9µM*
CCN(CC)C(=O)c1cc2c(=O)n3ccccc3nc2s1 | -2% | 22 | . | 38 | 101%
O=C(NCCc1ccccc1)C1CCN(S(=O)(=O)c2cccc3nonc23)CC1 | 11% | -2 | . | -12 | 39%
COc1cccc(-c2sc3ccc(OC)cc3c2-c2cc(F)cc(OC)c2)c1 | . | . | ? | . | 2.9µM*
SMILES | LmPK inhibitor | CHX counter | Pf growth 48h | Shiga toxin inh | Pf growth 96h
COc1ccc(C)cc1NC(=O)c1cccc(-c2ccc(OC(C)=O)cc2)c1 | 8% | 1 | -21% | -10 | -23%
Cc1ccc2nc(N3CC(=O)Nc4ccccc43)nc(-c3ccccc3)c2c1 | 2% | -9 | -9% | -16 | 9.3µM*
CC1CCCN(C(=O)c2ccc([N+](=O)[O-])o2)C1 (stereo not drawn) | -2% | -2 | 13µM* | -2 | ?
CCN1CCN(C(c2cccs2)C(C)NC(=O)C(=O)N2CCCCC2)CC1 (stereo not drawn) | 7% | -3 | -19% | -2 | ?
O=C(CSc1nc2cc(C(F)(F)F)ccc2n1Cc1ccccc1)NC1CCS(=O)(=O)C1 (stereo not drawn) | 3% | -3 | ? | -2 | 12µM*
CC(C)c1ccc(/C=N/N2CCN(c3ccccn3)CC2)cc1 | -1% | 21* | 44% | 43* | 17%
CCOc1ccc(/C=N/n2c(COc3ccccc3)n[nH]c2=S)cc1OC | 1% | 4 | ? | -9 | ?
CCCN(CCC)S(=O)(=O)c1ccc(NC(=O)COc2ccccc2)cc1 | 7% | -4 | . | -14 | 9.3µM*
O=C(Nc1ccc(Cl)cc1-c1nc2ccccc2s1)c1ccco1 | 1% | 13 | 37% | 79* | ?
Cc1ccc(NC(=O)/C(=C\c2cccnc2)NC(=O)c2ccco2)cc1 | 3% | 7 | ? | 31 | 3.3µM*
NCCCCc1cn(CC(=O)N2CCNCC2)nn1 | -4% | -2 | 2% | -17 | 38%
O=C(NCC(c1ccco1)N1CCN(c2ccccc2F)CC1)C(=O)NC1CC1 (stereo not drawn) | . | . | -1% | . | 8%
Cc1ccc(S(=O)(=O)N2CCN(C(=O)COC(=O)C3(C)CC3(Cl)Cl)CC2)c(C)c1 (stereo not drawn) | . | . | 10µM* | . | ?
COCC(=O)N1CCC(Oc2ccc(C(=O)NC(C)c3csc(C)n3)cc2)CC1 (stereo not drawn) | 5% | -2 | 36% | -6 | 25%
CCc1nnc(NC(=O)c2ccc(Cl)nc2)s1 | -3% | 32* | 27% | 75* | 61%
Cc1ccc(S(=O)(=O)N(C)c2c(C)ccc(S(=O)(=O)N3CCN(C)CC3)c2C)cc1 | -2% | -2 | -28% | -11 | ?
COc1ccc(C(=O)COC(=O)CCN=C2NS(=O)(=O)c3ccccc32)cc1OC | 3% | -2 | -7% | 17 | 2%
CCn1c(SCC(=O)NC2CC2)nnc1-c1ccc(C)cc1 | 6% | 1 | 15% | -5 | 3%
CC(=O)c1sc(NCc2ccccc2)nc1C | 1% | 31* | 34% | 43 | 2%
COc1ccccc1NC(=O)/C=C\c1ccco1 | -3% | 41* | . | 68* | 9%
CC(C)COc1ccc(C(=O)OCCN2CCOCC2)cc1 | -15% | 25* | 22% | 36* | .
CCC(C)NC(=O)CSc1nc(-c2cccs2)cc(C(F)(F)F)n1 (stereo not drawn) | 11% | 8 | . | 23 | 5.2µM*
CCOc1ccc(C(=O)NC(=S)Nc2ccccn2)cc1[N+](=O)[O-] | -11% | 15* | 34% | 31 | 24%
CSc1ccccc1OCc1cc(C(=O)N2CCN3CCCC3C2)no1 (stereo not drawn) | -1% | 15* | 8% | 27 | ?
CCC1CCCCN1S(=O)(=O)c1ccc(-n2cnnn2)c(C)c1 (stereo not drawn) | -3% | -3 | 2% | -3 | -3%
CCc1ccc(-c2nc(CS(=O)CC(=O)NCCCN3CCC(C)CC3)c(C)o2)cc1 (stereo not drawn) | -4% | 19* | ? | 19 | 5%
O=C(N[C@@H](Cc1ccccc1)C(=O)OCC(=O)N1CCOCC1)c1cccs1 | -2% | 19 | 42% | 26 | 28%

High-throughput results deposited in PubChem by National Center for Advancing Translational Sciences (NCATS).
